{
  "source": "PubChem BioAssay (NCATS)",
  "note": "Inconclusive results are not listed. Calls of active or inactive are those of the source. Calls come from the whole dose curve; as a rule, active = well fitted inhibition curve with a large enough effect; inconclusive = small, poorly fitted or top-dose-only effect; inactive = no such curve, though single readings can be large or run the other way. Potency is the fitted concentration of half-maximal effect.",
  "data": [
    {"assay": "Primary qHTS for inhibitors of nuclear receptor binding SET domain protein 2 (NSD2) in an RCH-ACV wild type WT cells (2C) (AID 1645877); note: nearly all actives have a fitted effect of over 70% in size", "settings": "RCH-ACV NSD2 WT (2C) viability, CellTiter-Glo, 72 h; series mostly up to 44.9 µM", "values": [
      {"smiles": "c1cc(-c2cnn3cc(-c4ccc(N5CCNCC5)cc4)cnc23)c2cccnc2c1", "Potency": "4.17 µM (active)"},
      {"smiles": "C/C=C(/C)C(=O)O[C@H]1[C@H](OC(=O)/C(C)=C\\C)[C@@]23C(CC1(C)C)[C@]1(CCC4[C@@]5(C)CC[C@H](O[C@@H]6O[C@H](C(=O)O)[C@@H](O)[C@H](O[C@@H]7O[C@H](CO)[C@H](O)[C@H](O)[C@H]7O[C@@H]7O[C@@H](C)[C@H](O)[C@@H](O)[C@H]7O[C@@H]7OC[C@@H](O)[C@H](O)[C@H]7O)[C@H]6O[C@@H]6O[C@H](CO)[C@H](O)[C@H](O)[C@H]6O)C(C)(C)C5CC[C@@]4(C)[C@]1(C)C[C@H]2O)O[C@H]3O", "note": "(some centres undefined)", "Potency": "2.18 µM (active)"},
      {"smiles": "CC1CCC/C=C/C(=O)c2c(O)cc(O)cc2CC(=O)O1", "note": "(centres undefined)", "Potency": "2.05 µM (active)"},
      {"smiles": "COc1ccc([C@H]2OC[C@H]3O[C@@H](O[C@H]4[C@@H]2NC[C@@H]4O)[C@H](O)[C@H]3O)cc1", "Potency": "1.27 µM (active)"},
      {"smiles": "CC(=O)CC(=O)Nc1ccc(Cl)c(C(F)(F)F)c1", "Potency": "10.3 µM (active)"},
      {"smiles": "CC(C)C[C@@H]1NC(=O)[C@@H](Cc2ccccc2)NC(=O)C(CCCCCC(=O)C2CO2)NC(=O)[C@@H]2CCCCN2C1=O", "note": "(some centres undefined)", "Potency": "0.0252 µM (active)"},
      {"smiles": "CC(=O)O[C@H]1CC2C(COC(=O)CC(C)C)=CO[C@@H](OC(=O)CC(C)C)C2[C@]12CO2", "note": "(some centres undefined)", "Potency": "3.55 µM (active)"},
      {"smiles": "C=C1/C(=C/C=C2\\CCC[C@]3(C)[C@@H]([C@H](C)CC[C@@H](O)C(C)(C)O)CC[C@@H]23)C[C@@H](O)C[C@@H]1O", "Potency": "10.3 µM (active)"},
      {"smiles": "C=C1[C@@H](OC(C)=O)CC[C@@]2(C)[C@@H](OC(C)=O)[C@H](OC(C)=O)C3=C(C)C[C@H](OC(=O)C(C)CC)[C@@H]([C@@H](OC(C)=O)[C@H]12)C3(C)C", "note": "(some centres undefined)", "Potency": "1.21 µM (active)"}
    ]}
  ]
}
